The record followed here is the supplement of paper PMC11060735.

Where “and” joins values, the source holds several entries; their conditions need not be identical. Identical values can stand only once. Counter-ions that a name gives are not always drawn. ± gives the standard deviation of the averaged measurements. In all, about 1,800 compounds were measured (“GFP- (p16Ink4a-) cell count relative to negative-control wells”: median about 0.99, lowest 2% from about 0.5 on). The list comes from a sample in which the lowest values are over-represented; it also holds similar structures and randomly drawn compounds.

This test concerns mouse p16Ink4a+/- lung fibroblasts (INKBRITE, bleomycin-injured). Nature of the test: GFP- (p16Ink4a-) cell count relative to negative-control wells (fold of vehicle); higher = more p16Ink4a- cells surviving. Conditions: 1 µM; 3 days.
`COc1cc(Nc2ncc(F)c(Nc3ccc4c(n3)N(COP(=O)(O)O)C(=O)C(C)(C)O4)n2)cc(OC)c1OC` [Fostamatinib] displayed a GFP- of 0.771. As for `CC[C@]1(O)C[C@@H]2CN(CCc3c([nH]c4ccccc34)[C@@](C(=O)OC)(c3cc4c(cc3OC)N(C=O)[C@@H]3C45CCN4CC=C[C@](CC)([C@H]45)[C@@H](OC(C)=O)[C@]3(O)C(=O)OC)C2)C1` (stereo partly drawn) [Vincristine], the figure is 0.699; as for `CC(=O)O[C@H]1C(=O)[C@@]2(C)C([C@H](OC(=O)c3ccccc3)[C@]3(O)C[C@H](OC(=O)[C@H](O)[C@@H](NC(=O)c4ccccc4)c4ccccc4)C(C)=C1C3(C)C)[C@]1(OC(C)=O)CO[C@@H]1C[C@@H]2O` (stereo partly drawn) [Taxol, Paclitaxel], 0.505. Then `CN(C)c1ccc(C(=C2C=CC(=[N+](C)C)C=C2)c2ccc(N(C)C)cc2)cc1` [Gentian Violet], with 0.494; and `Nc1cc(C(F)(F)F)c(-c2cc(N3CCOCC3)nc(N3CCOCC3)n2)cn1` [Buparlisib], with 0.719. Regarding `CC1(C)Cc2c(-c3ccccc3)c(-c3ccc(Cl)cc3)c(CC(=O)O)n2C1` [Licofelone], the GFP- amounted to 0.892. As for `COc1cccc2c1C(=O)c1c(O)c3c(c(O)c1C2=O)C[C@@](O)(C(C)=O)C[C@@H]3O[C@H]1C[C@H](N)[C@H](O)[C@H](C)O1` [Daunorubicin], the figure is 0.754; as for `C[C@]12CC[C@@H]3c4ccc(O)cc4C[C@@H](CCCCCCCCCS(=O)CCCC(F)(F)C(F)(F)F)[C@H]3[C@@H]1CC[C@@H]2O` (stereo partly drawn) [Fulvestrant], 1.15.

`Cn1cc(-c2ccc3ncc(Cc4ccc5ncccc5c4)n3n2)cn1` registered a GFP- of 1.01. Then `COc1cc([C@@H]2c3cc4c(cc3[C@@H](O[C@@H]3O[C@@H]5CO[C@@H](C)O[C@H]5[C@H](O)[C@H]3O)[C@H]3COC(=O)[C@H]23)OCO4)cc(OC)c1O` [Etoposide], with 0.985; and `CC(=O)SCC(Cc1ccccc1)C(=O)NCC(=O)OCc1ccccc1` (stereo not drawn) [Racecadotril], with 0.972; and `CN1CCN(c2c(F)cc3c(=O)c(C(=O)O)cn4c3c2OCN4C)CC1` [Marbofloxacin], with 1.07. Consider `C[C@]12CC[C@H](O)CC1=CCC1C2CC[C@]2(C)C(n3cnc4ccccc43)=CCC12` (stereo partly drawn) [Galeterone], for which the GFP- came out at 1.11. Then `Cc1ccc(F)c(NC(=O)Nc2ccc(-c3cccc4[nH]nc(N)c34)cc2)c1` [Linifanib], with 0.965. For the compound `CCc1cnn2c(NCc3ccc[n+]([O-])c3)cc(N3CCCC[C@H]3CCO)nc12` [Dinaciclib], the GFP- came to 0.383. `Cc1ccc([N+](=O)[O-])cc1S(=O)(=O)N(C)/N=C/c1cnc2ccc(Br)cn12` yielded a GFP- of 0.385. Regarding `COCCO/C(O)=C1\C(C)=NC(C)=C(C(=O)OC(C)C)C1c1cccc([N+](=O)[O-])c1` (stereo not drawn) [Nimodipine], the GFP- stood at 1.06. As for `CO/C(O)=C1\C(C)=NC(C)=C(C(=O)OCCN2CCN(C(c3ccccc3)c3ccccc3)CC2)C1c1cccc([N+](=O)[O-])c1` (stereo not drawn) [Manidipine], the figure is 0.985 and 0.964; as for `COCC(=O)NC/C=C/c1ccc2ncnc(Nc3ccc(Oc4ccc(C)nc4)c(C)c3)c2c1`, 1.06; as for `O=C(O)C(O)Cc1ccc(O)c(O)c1` (stereo not drawn) [Sodium Danshensu], 1.19. As for `C[C@@H]1CN(c2c(F)c(N)c3c(=O)c(C(=O)O)cn(C4CC4)c3c2F)C[C@H](C)N1` [Sparfloxacin], the figure is 1.02; as for `CCO/C(O)=C1\C(C)=NC(C)=C(C(=O)OC)C1c1cccc(Cl)c1Cl` (stereo not drawn) [Felodipine], 0.531; as for `CCN1CCC[C@H]1CNC(=O)c1cc(S(N)(=O)=O)ccc1OC` [Levosulpiride], 0.964. With `COc1cc2nc(N3CCN(C(=O)C4CCCO4)CC3)nc(N)c2cc1OC` (stereo not drawn) [Terazosin], the GFP- was determined as 0.942. Consider `Nc1ccc(-c2ccc3ncc4ccc(=O)n(-c5cccc(C(F)(F)F)c5)c4c3c2)cn1` [Torin 2], for which the GFP- turned out to be 0.456. Then `Nc1ncn([C@@H]2O[C@H](CO)[C@@H](O)[C@H]2O)c(=O)n1` [5-azacytidine, Azacitidine], with 0.758 ± 0.04; and `C=C1C(=O)O[C@@H]2/C=C(\C)CC/C=C(\C)CC[C@@H]12` [Costunolide], with 1.1. `Cc1ccc(S(=O)(=O)/C=C/C#N)cc1` registered a GFP- of 0.854. In the case of `CC1(C)CCC2=C(O1)c1ccccc1C(=O)C2=O` [beta-Lapachone], the GFP- amounted to 1.08.

`Cn1c(=O)cc(N2CCC[C@@H](N)C2)n(Cc2cc(F)ccc2C#N)c1=O` [Trelagliptin]: the GFP- turned out to be 0.941. As for `COc1cc(N2CCC(N(C)C)CC2)ccc1Nc1ncc(Cl)c(Nc2ccccc2P(C)(C)=O)n1`, the figure is 1.08; as for `N#Cc1ccc2[nH]cc(CCCCN3CCN(c4ccc5oc(C(N)=O)cc5c4)CC3)c2c1` [Vilazodone], 1.07.

`Cc1onc(-c2c(Cl)cccc2Cl)c1C(=O)N[C@@H]1C(=O)N2[C@@H]1SC(C)(C)[C@@H]2C(=O)O` [Dicloxacillin] registered a GFP- of 0.966. In turn, `C[C@H](NCc1ccc(OCc2cccc(F)c2)cc1)C(N)=O` [Safinamide] returned a GFP- of 1.06. Then `C/C(=N\NC(=S)N1CCC1)c1ccccn1`, with 0.4; and `Cc1cnc(Nc2ccc(N3CCN(C)CC3)cc2)nc1Nc1cccc(S(=O)(=O)NC(C)(C)C)c1`, with 0.779 ± 0.037; and `COc1ccc(C(C)=O)c(O)c1` [Paeonol], with 1.18. Then `COC(=O)[C@]12CCC(C)(C)C[C@@H]1[C@@H]1C(=O)C=C3[C@]4(C)C=C(C#N)C(=O)C(C)(C)[C@@H]4CC[C@@]3(C)[C@]1(C)CC2` [Bardoxolone Methyl], with 0.406; and `c1cnc2cc3c(cc2n1)C1CNCC3C1` [Varenicline Tartrate], with 0.907; and `O=C(O)CCc1ccc(NCc2cccc(Oc3ccccc3)c2)cc1`, with 0.98. As for `O=C(NC(Cc1cc(O)nc2ccccc12)C(=O)O)c1ccc(Cl)cc1` (stereo not drawn) [Rebamipide], the figure is 1.02; as for `O=c1cc(-c2ccccc2)oc2cc(O)cc(O)c12` [Chrysin], 0.996. The compound `Cc1cc(NS(=O)(=O)c2ccc(N)cc2)no1` [Sulfamethoxazole] gave a GFP- of 0.967. Then `COc1ccc(-c2ccc3ncc4c(c3c2)n(-c2ccc(N3CCNCC3)c(C(F)(F)F)c2)c(=O)n4C)cn1`, with 0.4; and `CCC(=O)N1CCN(c2ccc(-n3c(=O)ccc4cnc5ccc(-c6cnc7ccccc7c6)cc5c43)cc2C(F)(F)F)CC1` [Torin 1], with 0.571. Consider `CN1CCN(S(=O)(=O)c2ccc(-c3cnc(N)c(C(=O)Nc4cccnc4)n3)cc2)CC1`, for which the GFP- was determined as 0.998. Consider `C=C1/C(=C\C=C2/CCC[C@]3(C)[C@@H]([C@H](C)CCCC(C)(C)O)CC[C@@H]23)C[C@@H](O)C[C@@H]1O` [Calcitriol, DN-101], for which the GFP- was 1.39. As for `NS(=O)(=O)c1ccc(NC(=O)Nc2ccc(F)cc2)cc1`, the figure is 1.06; as for `C=CCn1c(=O)c2cnc(Nc3ccc(N4CCN(C)CC4)cc3)nc2n1-c1cccc(C(C)(C)O)n1`, 0.409. As for `Cc1c(CN2CCN(C(=O)[C@H](C)O)CC2)sc2c(N3CCOCC3)nc(-c3cnc(N)nc3)nc12`, the figure is 0.612; as for `C#Cc1cccc(Nc2ncnc3cc4c(cc23)OCCOCCOCCO4)c1` [Icotinib], 0.916. For `COc1nc(C)cnc1NS(=O)(=O)c1cccnc1-c1ccc(-c2nnco2)cc1` [Zibotentan], the GFP- was found to be 1.19.

On to `O=C1C(Cl)=C(N2CCOCC2)C(=O)N1c1ccc(Cl)c(Cl)c1`, for which the GFP- amounted to 1.05.

`C=CC[N+]1([C@H]2C[C@H]3[C@@H]4CC[C@H]5C[C@H](O)[C@@H](N6CCOCC6)C[C@]5(C)[C@H]4CC[C@]3(C)[C@H]2OC(C)=O)CCCC1` [Rocuronium] came in with a GFP- of 0.894. On to `Cc1ccc(S(=O)(=O)c2ccc([N+](=O)[O-])o2)cc1`, for which the GFP- came out at 0.415. Then `Cn1ncnc1[C@H]1c2nnc(O)c3cc(F)cc(c23)N[C@@H]1c1ccc(F)cc1`, with 0.616 ± 0.066; and `CC1(C)O[C@@H]2C[C@H]3[C@@H]4CCC5=CC(=O)CC[C@]5(C)[C@@]4(F)[C@@H](O)C[C@]3(C)[C@]2(C(=O)CCl)O1` [Halcinonide], with 1.02; and `C=CCc1ccc(O)c(-c2ccc(O)c(CC=C)c2)c1` [Honokiol], with 0.883. In turn, `Cc1cc(C)c2c(c1)[C@@H](N(Cc1cc(C(F)(F)F)cc(C(F)(F)F)c1)c1nnn(C)n1)CCCN2C[C@H]1CC[C@H](C(=O)O)CC1` [Evacetrapib] returned a GFP- of 0.993. On to `O=C1Nc2ccc(I)cc2/C1=C/c1cc(Br)c(O)c(Br)c1`, for which the GFP- was found to be 1.02. Then `CCN(CC)CCCCNc1ncc2cc(-c3cc(OC)cc(OC)c3)c(NC(=O)NC(C)(C)C)nc2n1`, with 0.935; and `Cc1[nH]c(/C=C2\C(=O)Nc3ccc(S(=O)(=O)Cc4c(Cl)cccc4Cl)cc32)c(C)c1C(=O)N1CCC[C@@H]1CN1CCCC1`, with 0.404; and `Cn1nc(C(C)(C)C)cc1C(=O)N[C@@H](Cc1cccc(Cl)c1)C(=O)NCC#N` [Cathepsin Inhibitor 1], with 1.01. `CC1CNc2c(cccc2S(=O)(=O)N[C@@H](CCCN=C(N)N)C(=O)N2CC[C@@H](C)C[C@@H]2C(=O)O)C1` (stereo partly drawn) [Argatroban] came in with a GFP- of 1.09. Then `CCOC(=O)[C@H]1O[C@@H]1C(=O)N[C@@H](CC(C)C)C(=O)NCCC(C)C` [Aloxistatin], with 0.833; and `CC(C)C[C@@H](C=O)NC(=O)[C@H](CC(C)C)NC(=O)[C@H](CC(C)C)NC(=O)OCc1ccccc1`, with 0.302. Then `COC(=O)[C@H](Cc1ccccc1)NC(=O)[C@@H](N)CC(=O)O` [Aspartame], with 0.966; and `Cc1ccc(CNc2ncnc3ccc(-c4ccc(CO)o4)cc23)o1`, with 0.793; and `CC(C)CN(C[C@@H](O)[C@H](Cc1ccccc1)NC(=O)O[C@H]1CCOC1)S(=O)(=O)c1ccc(N)cc1` [Amprenavir], with 1.01.

Take `Oc1cc2c(cc1O)[C@@H]1c3ccc(O)c(O)c3OC[C@]1(O)C2` [Hematoxylin]: the GFP- was 0.962. Then `CC(C(=O)O)c1ccc2c(c1)Cc1cccnc1O2` (stereo not drawn) [Pranoprofen], with 1.17; and `Cc1c(-c2ccccc2)oc2c(C(=O)OCCN3CCCCC3)cccc2c1=O` [Flavoxate], with 1.1. As for `Cc1[nH]c(/C=C2\C(=O)Nc3ccccc32)c(C)c1CCC(=O)O` [Orantinib], the figure is 1.09.
